Test results reported in PubChem BioAssay (NCI).
This is part of a sample that, as a whole, favours compounds with a hit. Of some 83,000 tested, about 20% had one in any assay.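 Percent growth is the endpoint: 0 to 100 indicates growth inhibition (40 means 60% inhibition), 0 means no net growth, and negative values indicate cell death.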 A number with no mark means an inactive call. Activity calls are given as the source filed them. Rule for the calls: active = growth percent below 10; inactive = the rest.

Experiments:
Test in all cases: NCI-60 one-dose screen, 48 h (100 = growth as untreated, 0 = no growth, -100 = all killed)
Conditions in all cases: 10 µM
[1] = system: DU-145 prostate
[2] = system: K-562 leukemia
[3] = system: MALME-3M melanoma
[4] = system: MDA-MB-231 breast
[5] = system: RXF 393 renal
[6] = system: SF-268 CNS
[7] = system: SF-295 CNS
[8] = system: SF-539 CNS
[9] = system: UACC-257 melanoma
[10] = system: M14 melanoma
[11] = system: HCT-15 colon
[12] = system: HT29 colon
[13] = system: SNB-75 CNS
[14] = system: SNB-19 CNS
[15] = system: PC-3 prostate
[16] = system: SK-MEL-5 melanoma
[17] = system: UACC-62 melanoma
[18] = system: LOX IMVI melanoma
[19] = system: SK-MEL-28 melanoma
[20] = system: U251 CNS

Compound | growth [1] | growth [2] | growth [3] | growth [4] | growth [5] | growth [6] | growth [7] | growth [8] | growth [9] | growth [10] | growth [11] | growth [12] | growth [13] | growth [14] | growth [15] | growth [16] | growth [17] | growth [18] | growth [19] | growth [20]
CC(=O)Nc1ccc(S(=O)(=O)c2ccnc3cc(Cl)ccc23)cc1 | 53.7% | 78.9% | 66.5% | 88.3% | 66.7% | 82.8% | 97.2% | 99.5% | 64.4% | 95.3% | 63.8% | 93.7% | 76.5% | 102% | 96% | 71.8% | 77.7% | 73.7% | 78.1% | 
COc1ccc2nc(-c3ccc(Cl)cc3)cc(-c3nnc(SC/C(=N\O)c4ccccc4)n3-c3ccccc3)c2c1 | 84.3% | 59% | 118% | 86.3% | 66.7% | 83.5% | 102% | 103% | 72.1% | 78.6% | 84.4% | 71.8% | 102% | 104% |  | 79.1% |  | 76.1% | 94.3% | 85.8%
NC(N)=N/N=C(\N=Nc1ccccc1)c1ccc(Cl)cc1 | 47.3% | 1.17% (active) | 85.6% | -12.5% (active) | 41.5% | 34.2% | -5.99% (active) | 19.7% | 70.9% | 10.2% | 22.1% | 21.2% | 60.6% | 81.9% |  | 65.1% |  | -7.27% (active) | 75.3% | 36.3%
COc1cc2cc(Oc3ccc(NC(=O)c4ccccc4)cc3)c(C)nc2cc1OC | 100% | 88.1% | 93.6% | 66% | 53.3% | 65.5% | 72.2% | 97.6% | 95.2% | 121% | 94.3% | 104% | 54.1% | 98.6% |  | 80.2% | 95.9% | 86.5% | 92.9% | 59.3%
CCc1ccc(C2=NN(c3ccc(S(C)(=O)=O)cc3)C(=O)CC2)cc1 | 21.3% | 10.4% | 38.8% | 55.5% | 27.4% | 42.8% | 9.24% (active) | 15.1% | 59.1% | 5.99% (active) | 22.1% | 11.5% | 16.7% | 51.5% | 56.6% | 10.7% | 38% | 35% | 50.7% | 
O=c1cn[nH]c2ccc(Br)cc12 | 105% | 95.7% | 114% | 116% | 95.3% | 99.9% | 107% | 95.6% | 104% | 101% | 104% | 95.7% | 96.2% | 106% | 95.4% | 100% | 112% | 97.2% | 123% | 
NS(=O)(=O)c1ccc(Br)cc1 | 114% | 109% | 103% | 99.3% | 113% | 98.3% | 88.3% | 96.3% | 88.2% | 86.3% | 94.8% | 91.8% | 93.2% | 96.9% | 75.6% | 104% |  | 98.5% | 104% | 102%
Cc1ccc(Cl)cc1NC(=O)CCl | 99.8% | 39% | 82.1% | 98.5% | 91.8% | 79.3% | 104% | 102% | 85.8% | 62.7% | 67.2% | 82.9% | 85.6% | 82.2% |  | 58.1% | 66.3% | 42.2% | 98.5% | 67.5%
COc1cc2cc(Oc3ccc(NC(=O)Nc4ccc(C(F)(F)F)cc4)cc3)c(C)nc2cc1OC | 71.4% | 57.1% | 82.9% | 80.9% | 6.29% (active) | 79.3% | 56% | 96.9% | 66.5% | 95.2% | 75.4% | 44.6% | 41% | 93.4% |  | 47.4% | 69.2% | 56.4% | 58.4% | 15%
Cc1ccc(NCCNCC(C)(C)O)c2c(=O)c3ccc(Cl)cc3sc12 | 5.67% (active) | -63.1% (active) | -71.8% (active) | -36.9% (active) | 24.2% | 39.4% | 74.1% | 69.8% | 78.5% | -78.7% (active) | -7.39% (active) | -73.1% (active) | 76.1% | 46.2% |  | 44.2% | -66.6% (active) | -92.6% (active) | -60% (active) | -74.5% (active)
CN(C)CCCOc1ccccc1NC1=C(Cl)C(=O)C(Nc2ccccc2OCCCN(C)C)=C(Cl)C1=O | -97.2% (active) | -25.3% (active) | -77.6% (active) | -71.9% (active) | -98.2% (active) | -88.1% (active) | -58.8% (active) | -96.6% (active) | -92.9% (active) | -68.8% (active) | -49% (active) | -51% (active) | 35% | -87.1% (active) |  | -96.3% (active) | -77.8% (active) | -74.9% (active) |  | -86.1% (active)
COc1ccc(C(=O)N/N=C/c2cc(C(F)(F)F)ccc2Cl)cc1 | 105% | 95.4% | 111% | 89.4% | 74.9% | 112% | 78.2% | 104% | 105% | 104% | 73.2% | 99.7% | 101% | 91.9% |  | 85.5% | 76.9% | 92.4% | 96.5% | 109%
